Among all 340,000 compounds or so, about 5,100 (1.5%) were called active. The sample as a whole holds a higher share of actives than the screen did. A number with no mark means an inactive call.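 How the source made its calls: active means mean Tm shift, scaled 0 neutral to 100 positive control, at about 1.3% or above, every replicate too (limit read from the data); inconclusive means no clear call, values can overlap the other calls; inactive means the rest.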
These compounds were tested against Fibroblast growth factor 22 (Homo sapiens) (UniProt Q9HCT0) (assay: binders of human FGF22 protein, primary screen, FGF22 synaptogenesis inhibitor project, biophysical, thermal shift, single point (AID 651658)). Conditions: recombinant FGF22 thermal shift, SYPRO orange fluorescence; at 9.99 µM; hits give high values; percent of sucrose octasulfate shift, DMSO zero.
Chain of Fibroblast growth factor 22 (Homo sapiens) (Q9HCT0 whole entry, looked up): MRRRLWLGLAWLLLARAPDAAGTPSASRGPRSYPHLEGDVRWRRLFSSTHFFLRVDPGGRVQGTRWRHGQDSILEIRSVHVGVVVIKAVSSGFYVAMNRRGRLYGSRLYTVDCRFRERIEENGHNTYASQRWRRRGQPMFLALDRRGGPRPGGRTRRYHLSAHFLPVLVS

SMILES	activity (Tm shift, normalised)
CN1c2ccc(-c3cccc(C#N)c3)cc2[C@@H]2[C@@H](CCN2C(=O)C2CCC2)[C@@H]1CO	-0.466%
O=C(CN1CCOCC1)N1CC(=O)N2[C@H](C1)[C@H](c1ccc(/C=C/c3ccccc3)cc1)[C@@H]2CO	-0.125%
CNC(=O)C[C@@H]1CC[C@@H]2[C@@H](COc3ccc(NC(=O)c4ccc5c(c4)OCO5)cc3C(=O)N2C)O1	-0.015%
O=C(C[C@H]1CC[C@@H](NC(=O)c2ccc(F)cc2)[C@@H](CO)O1)NCc1ccncn1	-0.132%
CCOC(=O)CNC(=O)/C(=C\c1ccc(F)cc1)NC(=O)c1ccccc1	0.033%
CCSc1nc2sc3c(c2c(=O)[nH]1)CC(C)(C)OC3	-0.053%
O=C(NN1C(=O)C2C3C=CC(O3)C2C1=O)c1ccccc1 (stereo unspecified)	1.65% (active)
COc1ccc(/C=N/NC(=O)c2ccccc2)cc1OS(=O)(=O)c1ccccc1	43% (active)
C[C@H]1CCCCO[C@H](CN(C)S(C)(=O)=O)[C@@H](C)CN([C@@H](C)CO)C(=O)c2cc(NC(=O)C3CCCCC3)ccc2O1	-0.096%
CO[C@H]1CN(C)C(=O)c2cc(NC(=O)Nc3cccc(F)c3)ccc2OC[C@@H](C)N(C)C[C@H]1C	0.028%
CN(C)C(=O)C[C@@H]1CC[C@H]2[C@@H](COC[C@H](O)CN2C(=O)c2ccncc2)O1	-0.192%
COc1ccc2c3c(n(C)c2c1)[C@H](CO)N(C)CC31CCN(C(=O)Nc2cccc(F)c2)CC1	0.13%
C[C@H](CO)N1C[C@H](C)[C@H](CN(C)C(=O)NC2CCCCC2)Oc2c(NC(=O)C3CC3)cccc2C1=O	-0.273%
CC1(C)CC(=O)C(CC(=O)N2CCC(Cc3ccccc3)CC2)C(=O)C1	41.9%
Cc1nc(SCc2ccc(F)cc2)c([N+](=O)[O-])[nH]1	-0.03%
CC(C)NC(=O)N(C)C[C@H]1OCCCC[C@@H](C)Oc2ccc(NC(=O)C3CCCCC3)cc2C(=O)N([C@H](C)CO)C[C@H]1C	-0.185%
CC(C)NC(=O)N1[C@H](CO)[C@@H]2c3ccccc3N(C(=O)Nc3cccc(Cl)c3)C[C@@H]21	0.043%
Cn1c(SCC(=O)Nc2nccs2)nnc1-c1cccnc1	-0.089%
CCOc1ccc(/C=C(/NC(=O)c2ccccc2)C(=O)NCCC(=O)O)cc1	43.7% (active)
Cc1nn(Cc2ccccc2)c(C)c1C(=O)NCCN1C(=O)S/C(=C\c2ccc(F)cc2)C1=O	0.11%

SMILES	activity (Tm shift, normalised)
COC(=O)C1=CN(c2ccc(F)c(F)c2)C=C(C(=O)OC)C1c1ccc([N+](=O)[O-])cc1	0.128%
CC(C)NC(=O)Nc1ccc2c(c1)C(=O)N([C@H](C)CO)C[C@H](C)[C@H](CN(C)C(=O)CCC(F)(F)F)OCCCC[C@H](C)O2	-0.429%
O=C(Cc1ccccn1)NCC[C@H]1CC[C@H](NC(=O)Nc2ccc(F)cc2)[C@@H](CO)O1	0.059%
CC(C)NC(=O)Nc1ccc2c(c1)C(=O)N([C@H](C)CO)C[C@H](C)[C@@H](CN(C)Cc1ccc3c(c1)OCO3)OCCCC[C@H](C)O2	-0.249%
O=C(CSCc1ccc([N+](=O)[O-])cc1)Nc1cccc(C(=O)Nc2ccccc2C(=O)O)c1	-0.059%
CCCSc1ccc([C@H]2N[C@@](Cc3ccccc3)(C(=O)OC)[C@H]3C(=O)N(C)C(=O)[C@@H]23)cc1	0.041%
Cn1cc(Cl)c(C(=O)NNC(=S)Nc2cccc(Cl)c2)n1	44.2% (active)
Cc1ccccc1NC(=O)NC1(C(=O)N2CCCC2)CCCCC1	43.5% (active)
CN1[C@H](C(=O)N2CCc3ccccc3C2)[C@@H](CO)[C@@H]2Cn3c(ccc(-c4cncnc4)c3=O)[C@@H]21	0.086%
CS(=O)(=O)N1[C@H](C#N)[C@H](c2ccccc2-c2ccc(F)cc2)[C@@H]1CO	0.124%
Cc1cc(Cl)ccc1OCCCC(=O)NCc1ccccn1	43.6% (active)
C[C@H]1CN([C@@H](C)CO)C(=O)CCCn2nncc2CO[C@@H]1CN(C)S(=O)(=O)c1ccccc1C#N	-0.468%
C=CCN1C2CCCC1CC(NC(=S)Nc1cccc(OC)c1)C2 (stereo unspecified)	43.2% (active)
C[C@H]1CN([C@@H](C)CO)C(=O)c2cccc(NC(=O)Nc3ccccc3)c2O[C@H]1CN(C)S(=O)(=O)c1ccc(Cl)cc1	-0.286%
CCC(CC)NC(=O)/C=C/c1cccc([N+](=O)[O-])c1	-0.166%
CO[C@@H]1CN(C)C(=O)c2ccc(NC(=O)Nc3ccccc3)cc2OC[C@@H](C)N(C(=O)CN(C)C)C[C@H]1C	-0.352%
COCc1cn(CC[C@H]2CC[C@H](NC(=O)Nc3ccc4c(c3)OCO4)[C@@H](CO)O2)nn1	-0.239%
COc1ccc2c3c([nH]c2c1)[C@H](CO)N(C(C)=O)CC31CN(S(=O)(=O)c2cccs2)C1	-10.2%
C[C@@H](NC(=O)C[C@H]1CC[C@@H](NC(=O)Cc2ccccn2)[C@@H](CO)O1)c1ccccc1	-0.123%
CC(=O)N1c2ccc(S(=O)(=O)N3CCC(C(=O)NCc4ccc(F)cc4)CC3)cc2CC1C (stereo unspecified)	1.48% (active)
